# Experimental data as given in PubChem BioAssay AID463173 (ICCB-Longwood Screening Facility, Harvard Medical School, 2010).
# In all, about 52,000 compounds went through this assay and about 4,300 (8.3%) were called active. Rule as the data show it: active = survival mostly below about 52% (no sharp cut-off); inactive = mostly above about 56%. This excerpt belongs to a sample that is enriched for actives.
# Test system: DeltatarO mutant
# Experiment: S. aureus survival, RN4220 and DeltatarO strains – OD600, teichoic acid synthesis inhibitors, primary screen (AID 463173)
# Conditions: S. aureus RN4220 wild type/DeltatarO growth, OD600, 18 h, stronger effect = lower value, screened at 18.75 µg/mL (by protocol)
row,SMILES,survival
1,CCN1CCN(CCCNC(=O)c2cc3c(=O)n(C)c4ccccc4c3s2)CC1,79% (inactive)
2,COC(=O)c1ccccc1NC(=O)Cn1nnc2sc(-c3ccccc3)cc2c1=O,52% (inactive)
3,CCNC(=O)c1c(NC(=O)COc2ccc(F)cc2)sc2c1CCCC2,59% (inactive)
4,CCOc1ccc(-c2cc3nc(C4CCN(C(=O)OC(C)(C)C)CC4)c(C(=O)Nc4cccc(C(F)(F)F)c4)cn3n2)cc1,79% (inactive)
5,CC1CCN(c2ccc(-c3cccc(NS(=O)(=O)c4ccc(Cl)s4)c3)nn2)CC1,72% (inactive)
6,c1csc(-c2nc3ccccn3c2Nc2ccc3c(c2)OCCO3)c1,89% (inactive)
7,CCOc1ccc(-n2ccn3c(CC(C)CC(=O)O)nnc3c2=O)cc1 (configuration not stated),182% (inactive)
8,COc1ccccc1-c1nc(S(=O)(=O)c2ccccc2)c(N2CCC(C)CC2)o1,19% (active)
9,CC(CN=CC1=C(O)CC(C)(C)CC1=O)N=CC1=C(O)CC(C)(C)CC1=O (configuration not stated),101% (inactive)
10,CCOc1ccc(-c2cc3nc(C4CCN(C(=O)OC(C)(C)C)CC4)c(C(=O)Nc4cccc(Cl)c4C)cn3n2)cc1,81% (inactive)
11,CCOC(=O)c1[nH]c(C)c(CCC(=O)Nc2ccc(C(C)=O)cc2)c1C,72% (inactive)
12,CCOc1ccc(CCNC(=O)c2ccc(-n3c(C)cc4c3CCC(C)C4)cc2)cc1OCC (configuration not stated),82% (inactive)
13,NC(=O)C1CCN(C(=O)C2CCN(S(=O)(=O)c3ccc(-n4cnnn4)cc3)CC2)CC1,97% (inactive)
14,Cc1ccc(CNC(=O)c2cc3ccc4cccnc4c3[nH]2)cc1,32% (active)
15,CCC(=O)c1cc2c(cc1NC(=O)c1cccc(Cl)c1)OCCO2,105% (inactive)
16,COc1ccc(CCNC(=O)c2ccc3c(c2)nc2n3CCOC2)cc1OC,-2% (active)
17,CCOC(=O)CNC(=O)N1[C@H](c2cccs2)[C@@H](C)C(=O)[C@@H](C)[C@@H]1c1cccs1,55% (active)
18,CCOCCCNC(=O)CN1C(=O)COc2ccc(S(=O)(=O)N3CCCC3)cc21,87% (inactive)
19,CCCN(CCC)c1nn2c(=O)c(C(=O)NCc3cccc(OC)c3)cnc2s1,84% (inactive)
20,Cc1ccc(C)c(CN2C(=O)CSc3ccc(C(=O)NCCc4ccc(Cl)cc4)cc32)c1,49% (inactive)
21,CCCOc1ccc(C2C(=O)N(C3CCCCCC3)CC(=O)N2CCC2=CCCCC2)cc1OC (configuration not stated),119% (inactive)

row,SMILES,survival
1,COC(=O)c1cc(OC)c(OC)cc1NC(=O)c1ccc2c(c1)CCN2S(C)(=O)=O,37% (active)
2,CCc1ccc(NC(=O)c2cc(-c3cccs3)on2)cc1,161% (inactive)
3,COc1cccc(CNC(=O)CN(c2ccc(C)cc2)S(=O)(=O)N(C)C)c1OC,94% (inactive)
4,Cc1cc(C)cc(NC(=O)c2cccc(N3CCCS3(=O)=O)c2)c1,101% (inactive)
5,CC(C)(C)OC(=O)N1C(C(=O)O)CSC1c1cccc(Br)c1 (configuration not stated),101% (inactive)
6,Cc1ccc(C)c(NS(=O)(=O)c2ccc3c4c(cccc24)C(=O)N3)c1,52% (active)
7,CCN(CC)C(=O)c1sc2c(c1C)c(=O)n(-c1ccc(Cl)c(Cl)c1)c(=O)n2Cc1cc(=O)n2ccccc2n1,112% (inactive)
8,COc1ccc(OCC(=O)NCC(c2ccc(OC)cc2)N2CCCCC2)cc1 (configuration not stated),79% (inactive)
9,COc1ccc(OC)c(NC(=O)c2c(C)oc3ncnc(N4CCOCC4)c23)c1,134% (inactive)
10,COC(=O)c1ccccc1NC(=O)N(Cc1ccc(C)cc1)Cc1cccn1-c1nnc(N2CCCC2=O)s1,123% (inactive)
11,Nc1c(C(=O)Nc2ccc(C(=O)O)cc2)sc2nc3c(cc12)CCCC3,42% (active)
12,COc1ccc(Cl)cc1NC(=O)Cn1nc(C(F)(F)F)c2c1CCC2,72% (inactive)
13,Cc1ccc(C)c(-c2nn(CC(=O)Nc3cc(F)ccc3F)c(=O)c3c2CCCC3)c1,41% (active)
14,CCc1ccc(CN2CCc3nc(Nc4ccccc4)ncc3C2)cc1,84% (inactive)
15,COc1ccc(-n2ncc(C(=O)N3CCN(C(=O)c4ccco4)CC3)c2C2CCN(C(=O)OC(C)(C)C)CC2)cc1,86% (inactive)
16,CCOc1ccc(Cn2nnc3c(=O)[nH]c(C4CCN(C(=O)c5ccccc5)CC4)nc32)cc1,4% (active)
17,CCc1ccc(CN(Cc2ccco2)c2cnc(S(C)(=O)=O)nc2C(=O)Nc2ccccc2Cl)cc1,101% (inactive)
18,Cc1cccc(C(c2sc3nc(-c4ccco4)nn3c2O)N2CCN(c3ccccc3)CC2)c1 (configuration not stated),76% (inactive)
19,O=C(Nc1ccc(-c2nc3ccccc3s2)c(O)c1)c1ccc(Br)cc1,87% (inactive)
20,Cc1cccc(C(=O)Nc2sc3c(c2C(=O)O)CCCC3)c1,23% (active)
21,COc1ccc(Cl)cc1NC(=O)c1c(C(=O)Nc2cccc(C)c2C)sc2nc(C)cc(=O)n12,74% (inactive)

row,SMILES,survival
1,O=C(COc1ccccc1)Nc1ccccc1C(=O)OCc1cc(=O)n2nc(C3CC3)sc2n1,89% (inactive)
2,COc1ccc(C(=O)c2cn(Cc3ccc(F)cc3)c3c(F)cc(F)cc3c2=O)cc1,103% (inactive)
3,CC(C)CCNC(=O)c1ccc(Cn2c(SCC(=O)NC(C)C)nc3ccccc3c2=O)cc1,144% (inactive)
4,Cn1cc(-c2cc3n(n2)CCC(=O)N3CCCC(=O)NCc2ccc(Cl)cc2)c2ccccc21,122% (inactive)
5,CCc1c(C)nc2nncn2c1NCc1ccc(OC)cc1,85% (inactive)
6,CN(C(=O)c1ccccc1)C1CCS(=O)(=O)C1 (configuration not stated),90% (inactive)
7,O=C(CSc1nccn1Cc1ccc(Cl)cc1)Nc1nc2ccccc2s1,32% (active)
8,CC(=O)Nc1ccc2nc(SCCOc3ccccc3Cl)sc2c1,3% (active)
9,O=C(NCc1ccccc1)c1ccc(NC(=O)c2nsc3ccccc23)cc1,61% (inactive)
10,CC1=C(C(=O)Nc2ccccc2)C(c2cccn2C)n2ncnc2N1 (configuration not stated),95% (inactive)
11,CCCN1CCN(CCCNC(=O)c2cc3c(s2)-c2c(C)cccc2OC3)CC1,127% (inactive)
12,O=C(NCCCN1CCCC1)c1ccccc1Cl,86% (inactive)
13,O=C1N/C(=N/N=C\c2ccco2)SC1Cc1cccc(C(F)(F)F)c1 (configuration not stated),56% (inactive)
14,CSc1oc(-c2cccs2)nc1S(=O)(=O)c1ccc(Br)cc1,56% (inactive)
15,Cc1ccn2c(c1)nc(=O)c1cc(S(=O)(=O)N3CCC(C)CC3)c(Cl)cc12,87% (inactive)
16,CN(C)c1ccc(NC(=O)CSc2nc(-c3ccco3)cc(C(F)(F)F)n2)cc1,65% (inactive)
17,Cc1ccc2nc(N3CCC(C(=O)N4CCN(c5cccc(Cl)c5)CC4)CC3)[nH]c2c1,68% (inactive)
18,CCSc1nc2sc3c(c2c(=O)n1-c1ccc(C)c(Cl)c1)CCN(C(C)=O)C3,61% (inactive)
19,CCc1ccc(NC(=O)CN2C(=O)C3(SCC(=O)N3c3ccccc3)c3ccccc32)cc1 (configuration not stated),129% (inactive)
20,CCOC(=O)c1ccc(NC(=O)CC2Nc3cccc4cccc(c34)NC2=O)cc1 (configuration not stated),28% (active)
